Entries with a potency or affinity are not part of this list. Activity calls are given as the source filed them. No rule for the calls is given here.

This experiment in a line: Vero E6 cell cytotoxicity, dose response, cytotoxicity control (AID 540298). Particulars: Vero E6 cells viability; series mostly up to 40 µM.
As for `CN(C)c1cccc2c(C=C(C#N)C#N)ccc(N(C)C)c12`, the compound was classed as inactive.

Turning to `CC(c1ccccn1)N(CCN(C)C)C(=S)Nc1cccc(F)c1` (stereo not given), the compound was classed as inactive.

In the case of `COc1ccc(N2CCN(CCCN)CC2)cc1`, the compound was called inactive.

Take `CCOC(=O)c1c(CN(C)C)oc2cc(CN(C)C)c(O)c(CSc3ccccc3)c12`: the compound was classed as inactive.

Consider `Cc1ccc(N2C(=O)C(CC(=O)Nc3cccc(F)c3)N(C3CC3)C2=O)cc1` (stereo not given), for which the call was inactive.

These data come from PubChem BioAssay AID540298 (Southern Research Specialized Biocontainment Screening …, 2011).
